In article PMC5540273 (PLoS ONE, 2017):

Key:
Conditions in all cases: concentration: 1 μM, replicates: in singlicate; n = 1
PRKCH = system: PRKCH
PRKCI = system: PRKCI
PRKCQ = system: PRKCQ
PRKD1 = system: PRKD1
PRKD2 = system: PRKD2
PRKD3 = system: PRKD3
PRKG1 = system: PRKG1
PRKG2 = system: PRKG2
PRKR = system: T1, PRKR
T1 construct: gene EIF2AK2

PRKX = system: PRKX
PRP4 = system: PRP4
PYK2 = system: T2, PYK2
T2 construct: gene PTK2B

QSK = system: QSK
RAF1 = system: RAF1
RET = system: RET
RIOK1 = system: RIOK1
RIOK2 = system: RIOK2
RIOK3 = system: RIOK3
RIPK1 = system: RIPK1
RIPK2 = system: RIPK2
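Note: KINOMEscan kinase panel screen.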

Structure (SMILES) | %Inh (PRKCH) [%] | %Inh (PRKCI) [%] | %Inh (PRKCQ) [%] | %Inh (PRKD1) [%] | %Inh (PRKD2) [%] | %Inh (PRKD3) [%] | %Inh (PRKG1) [%] | %Inh (PRKG2) [%] | %Inh (PRKR) [%] | %Inh (PRKX) [%] | %Inh (PRP4) [%] | %Inh (PYK2) [%] | %Inh (QSK) [%] | %Inh (RAF1) [%] | %Inh (RET) [%] | %Inh (RIOK1) [%] | %Inh (RIOK2) [%] | %Inh (RIOK3) [%] | %Inh (RIPK1) [%] | %Inh (RIPK2) [%]
Cc1c(Cn2c3ccccc3n3c(=O)cc(N4CCOCC4)nc23)cccc1C(F)(F)F [GSK2306394] | 22 | 9 | 10 | 0 | 10 | 27 | 28 | 0 | 25 | 30 | 0 | 0 | 0 | 0 | 0 | 35 | 12 | 0 | 4 | 0
Cc1ccccc1Cn1ccn2c(=O)cc(N3CCOCC3)nc12 [GSK2269905] | 20 | 0 | 0 | 0 | 9 | 0 | 19 | 0 | 0 | 0 | 14 | 0 | 0 | 8 | 0 | 0 | 0 | 0 | 0 | 0
COc1ccc(CSc2nnc(-c3ccc4ncsc4c3)o2)cc1C(F)(F)F | 0 | 0 | 10 | 17 | 7 | 11 | 0 | 0 | 3 | 0 | 20 | 0 | 0 | 7 | 0 | 10 | 13 | 22 | 0 | 0
Cn1cncc1-c1cc2c(Nc3ccc(OCc4ccccc4)cc3)ncnc2cn1 [GW281179] | 13 | 12 | 0 | 0 | 2 | 1 | 8 | 100 | 0 | 15 | 23 | 9 | 0 | 34 | 5 | 27 | 11 | 6 | 0 | 92.1
CC[C@@H]1CO[C@H](C(=O)Nc2ccccc2)CN1c1cc(-c2ccc3c(N)n[nH]c3c2)nc(NC)n1 [GSK2376236] | 6 | 39 | 24 | 0 | 12 | 3 | 13 | 84 | 12 | 95 | 11 | 0 | 0 | 4 | 11 | 48 | 4 | 40 | 0 | 9
CS(=O)(=O)Cc1ccc(Nc2nccc(-c3c(-c4cccc(NC(=O)C5CCCCC5)c4)nn4ncccc34)n2)cc1 [GSK350559] | 3 | 23 | 25 | 0 | 0 | 18 | 0 | 3 | 0 | 5 | 1 | 0 | 34 | 0 | 34 | 28 | 0 | 36 | 13 | 5
c1ccc(-c2ccnc3[nH]ccc23)cc1 [SB-693578] | 0 | 13 | 0 | 0 | 0 | 0 | 0 | 2 | 0 | 0 | 44 | 5 | 15 | 41 | 0 | 14 | 27 | 0 | 0 | 18
CS(=O)(=O)CCNCc1nc(-c2ccc3ncnc(Nc4ccc(OCc5ccccc5)c(Cl)c4)c3c2)cs1.Cl [GW582764] | 2 | 39 | 3 | 2 | 0 | 100 | 0 | 1 | 0 | 0 | 51 | 1 | 0 | 13 | 0 | 0 | 0 | 0 | 0 | 68
Cc1ccc(NC(=O)Nc2ccc(Cl)c(C(F)(F)F)c2)cc1-c1ccc(C(=O)Nc2ccncc2)cc1 [GSK1398470] | 23 | 0 | 23 | 0 | 17 | 13 | 0 | 39 | 0 | 0 | 1 | 4 | 9 | 90 | 28 | 30 | 12 | 13 | 17 | 0
COC(=O)c1cccc(NC(=O)NC2CCN(c3ccnc(Nc4ccc(OC)cc4)n3)C2)c1 (stereo not shown) [GSK1379746] | 31 | 13 | 0 | 0 | 0 | 0 | 0 | 0 | 0 | 0 | 59 | 0 | 1 | 23 | 0 | 43 | 0 | 0 | 0 | 4
COc1ccc(Nc2nccc(NCCNC(=O)Nc3cc(C)ccc3C)n2)cc1 [GSK1379899] | 41 | 22 | 0 | 0 | 0 | 11 | 18 | 0 | 0 | 5 | 6 | 0 | 0 | 3 | 16 | 35 | 0 | 24 | 4 | 0
